# Values without a mark were called inactive. No rule for the calls is given here.
# B1: d1r6_design_ppi_81_dldesign_0_cycle1_af2pred (protein)
# chain: AATQQILITAAVMLEERLDELGRAAEVAAMALLYGAAFGSLEKAREKLEELAATLSAEEAARARATFDEAVAAAQAAA
# B2: d1r7_design_ppi_302_dldesign_0_cycle1_af2pred (protein)
# chain: SPVAAQAEALRDAAVAVAKTGNPEAAAAAAHAAVAQMNRLALAHPEENATASSEAVATLEEVDRLRAAQRAAAG
# B3: d1r6_design_ppi_17_dldesign_0_cycle0_af2pred (protein)
# chain: MDFAASAQAAQRDAERLAERGIASGDAADLRRATEAVEQLLEIVQGLAAQGAAEAGEQLQAAVERTRAALERTRAAAAAAEAAAA
# B4: d1r6_design_ppi_780_dldesign_0_cycle1_af2pred (protein)
# chain: NAAATRAFSLAVARQAEETAKQVAGVDPELAKKLKELAKEVRKLAADPATHLQAVEATIEALKAIGEANKKLA
# B5: d1r6_design_ppi_250_dldesign_0_cycle0_af2pred (protein)
# chain: SAALAAARGAILQAALSLGVERAREAFARVEASDPAEAAALAEALAAEAAARDPAIGARAAAGAAALRAA
# B6: d1r6_design_ppi_265_dldesign_0_cycle1_af2pred (protein)
# chain: AAAQARALGAVAKQAVLDGKFDEAKQLIEGLVNLAQADPAAAPQAAKEMKEIAKAAEEKAKADPANAAKYKALAKVAAAAAKEAEKAA
# B7: d1r7_design_ppi_304_dldesign_0_cycle0_af2pred (protein)
# chain: AAEAAAAAAATARASAAMAAFARRRLEEGAAAGPEALARAVAELEALAAHADPAIGAALRAALAATLAALAAAA
# B8: d1r6_design_ppi_480_dldesign_0_cycle1_af2pred (protein)
# chain: AAETQQAADIIIANAEHAKRLAKENPEAGEKLVEVLEESAKWVEAKDPEAGAKAKKAVEEAKKVAEAVKAAREAAKALA
# B9: d1r7_design_ppi_29_dldesign_0_cycle1_af2pred (protein)
# chain: SAATAVALAQAAITFGRSALAAAERAPPERGAKILEAAAEILTAAAAQAPALAAETQALAAEARERAAELAAAAAA
# B10: d1r7_design_ppi_24_dldesign_0_cycle0_af2pred (protein)
# chain: SELGAILDRASEVSKRAVEVEKKAKEKGLEEALELAREALKEVQAALSLIAKGGDLADAQAKLEEGEKLLEEAEKKLKEE
# B11: d1r7_design_ppi_420_dldesign_0_cycle1_af2pred (protein)
# chain: MTKAEVVAEAIAVAKEAAKIAKANKESPEVQELQKKALDLAFKALASNDAAEAQKYAEKAKEVKKELEKKAKEL
# B12: d1r7_design_ppi_71_dldesign_0_cycle1_af2pred (protein)
# chain: DYAAQQLALTTRAQEVAERAKKAGKELGNPEEAKKIQQLASLAQALAINPATFPQAEKKLEEAEKRAKKLEKKAKE
# B13: d1r6_design_ppi_647_dldesign_0_cycle0_af2pred (protein)
# chain: SKAELLAYKALAAAAKNALEQVKTGEEAEKAVESLKKMAEALGDEETAKLAEEALKAIKKSKEEGEKKLEEAKKYAEKKAKEAA
# B14: d1r6_design_ppi_166_dldesign_0_cycle0_af2pred (protein)
# chain: SAVAADGAAALAVAADLMAAGKEYAAAGDLANAARAYQSARALAATMAAAAAAAGDAATAAALAAAAAAAAAAEAEVKA
# B15: d1r7_design_ppi_74_dldesign_0_cycle1_af2pred (protein)
# chain: AKEKAEELYKKFSEEINKSLALLGKAGLAAVEDPAKGAELFKKAKAELEEAKKYAKKLEELDPELGKKAKAELKKVQDLYDGTYKANV
# B16: d1r6_design_ppi_671_dldesign_0_cycle1_af2pred (protein)
# chain: AVEEALKKAEEAAKELEKVAKELGDKEAKEKAKQVKSLIEFAKVAAEAGDEKTALHAAKQAKELAEKALKEAKAKLEAKKAEEEKLKK
# B17: d1r6_design_ppi_725_dldesign_0_cycle0_af2pred (protein)
# chain: AELAATHMAGVEALNRARAAAVALVALDPARGAAWLAEADELGRRLNEAAADASRAEELKRITEELEKLAERIAAERDAAAA
# B18: d1r7_design_ppi_300_dldesign_0_cycle0_af2pred (protein)
# chain: MQVMLDAGEYLAKALKATGLEEAKEMAEEVLKAMKEAASLSPEEAESILGELMRKTIAKTGVVGAQAAALAYAHLAELKAA
# B19: d1r6_design_ppi_2_dldesign_0_cycle1_af2pred (protein)
# chain: EQYFTDRDIAAAEAAAAKYAALAADPEARAYAARFREAAALIRDPATRAEGIDLLAATEAAAAAHAKALAA
# B20: d1r7_design_ppi_351_dldesign_0_cycle0_af2pred (protein)
# chain: EELEEKKKKAIELLKKAKEKAEKIGDTAVAAAAENAIKAIEAGNLEAAISNARLAKAIAAEDPALKEAAELAKKALEELEEAKKLAEA
# B21: d1r6_design_ppi_106_dldesign_0_cycle1_af2pred (protein)
# chain: DLISKAVYYYALGIADPANAAEYKAKAQAEIDKLSPEEAAKAKAELEKVTKSQEELAAKSAERAAARAAAA
# B22: d1r6_design_ppi_906_dldesign_0_cycle0_af2pred (protein)
# chain: AAAAQAEVTIKMGEAVIKQGEEWIEHPEYAEHAAKLLEAVADIAKATAKAAAAADAELAKKVEETRKKLEEVREKAKAVAEA
# B23: d1r7_design_ppi_241_dldesign_0_cycle0_af2pred (protein)
# chain: SELEARGERIKREAEELRRRAEASTDAEEALAYATELVALAAEAAALGDSEAASVAVRAAAAAHAHAQALRA
# B24: d1r7_design_ppi_77_dldesign_0_cycle1_af2pred (protein)
# chain: SAVEDAANAIWEAAKAMAKAVPEAAATVDKLAREAVRALMLGDYEKAAKIVKEMAKAVAKADPKAAKKAEELAKKTVAKIKAA
# B25: d1r7_design_ppi_322_dldesign_0_cycle0_af2pred (protein)
# chain: MTLEDLKRAAKAYLHGLANLAAGLGLEELAKKLREAAANVDDAKALKEGAELAKELAALSTPEAAEFAKLAAEVAKAAAKAVEAA
# B26: d1r6_design_ppi_754_dldesign_0_cycle1_af2pred (protein)
# chain: GKEEELLKKAKEYFEEAEKYIKELEEVAAKAGPAAKGLVTFTKNYFERLKAKAEKATPEEALKLAKEAYDFAKDALEAAKTTLAALE
# B27: d1r7_design_ppi_270_dldesign_0_cycle1_af2pred (protein)
# chain: SMEKALEYLEKAKKSLEEGDKAKAAGDKARALGYYQLAAAYAKSAAHLAKDNPELAKEAKELEKEAKAKLAEVRAA
# B28: d1r7_design_ppi_446_dldesign_0_cycle1_af2pred (protein)
# chain: GEAARNAEEIFADSRERARALAAEYRASGDPADLAIAAELEEALARAEEEGPAGGVRLIILTDGILQARAAAAA
# B29: d1r7_design_ppi_290_dldesign_0_cycle0_af2pred (protein)
# chain: SAEAAEAEAAAARELAREMYALTPEEAAERMTALFLESPGRALRAATELVRAEGPAALPLAQAWLRAGVAAAQAA
# B30: d1r6_design_ppi_612_dldesign_0_cycle1_af2pred (protein)
# chain: GAALEEQAKKIAEEAIEKIKKGAETGSLSPEEILALASKTVAQLSAIAIASKGGVAAGAGAVEVQKVAAEAL
# B31: d1r7_design_ppi_393_dldesign_0_cycle1_af2pred (protein)
# chain: EKLHPQAVAALKAQARNAAKLDPETMKKMAENVAKLVTLLSPAKAKEAEKVKELLLKAAEAKKKGAGEETLKALVEEAAKVIAE
# B32: d1r6_design_ppi_905_dldesign_0_cycle0_af2pred (protein)
# chain: AAVEAAQEEALRALEEARALAREVLAADPERAARVAARIEEAAELVRDGEKINEGLALLVELAAESPAEVKPALMRAAALAGRAYVLR
# B33: d1r6_design_ppi_106_dldesign_0_cycle0_af2pred (protein)
# chain: AAISRAMYHHALGLADAANREAHLAAAAALRAALSPEDAARAEAQIAKIEAAAAANQAAAAAARAARAAAA
# B34: d1r7_design_ppi_252_dldesign_0_cycle1_af2pred (protein)
# chain: VKEEAVALAKEAAALAREAAELLAPDPLLAAQAQRLAERAEELAERAKAASEEEAKELLEEARVLLAQAELLLTIARQR
# B35: d1r7_design_ppi_3_dldesign_0_cycle1_af2pred (protein)
# chain: AAEAAALYEATRAAAEALARVDPALAAEAARLRGQALRYYSLTFVDPAAGRAGVAAVLAEAKRLLAAARARA
# B36: d1r7_design_ppi_396_dldesign_0_cycle0_af2pred (protein)
# chain: SSPVEQAMKVIEKYMKELAKVVGQEKADAAKNLLFGALAKGVHAGVEAAKAELQAAAKEIQKEIKDPEAQKIIQEATKEAIKELE
# B37: d1r6_design_ppi_627_dldesign_0_cycle1_af2pred (protein)
# chain: DEVQREIRERVERGRETAKRAAQHPATAPIAAAIRATAERAEAASSDPERALNYAQMTDVAIANGELALAQVAA
# B38: d1r7_design_ppi_147_dldesign_0_cycle1_af2pred (protein)
# chain: AAAAAKATAKQIAAIAEEAIAKVKAATPEEAKKIAAEANQQIRALAAAAAAAHPEVAAAVAAAATAAIQRVLSTAIEVVSA
# Biological target: CD276, Q5ZPR3
# Sequence (Q5ZPR3 whole entry): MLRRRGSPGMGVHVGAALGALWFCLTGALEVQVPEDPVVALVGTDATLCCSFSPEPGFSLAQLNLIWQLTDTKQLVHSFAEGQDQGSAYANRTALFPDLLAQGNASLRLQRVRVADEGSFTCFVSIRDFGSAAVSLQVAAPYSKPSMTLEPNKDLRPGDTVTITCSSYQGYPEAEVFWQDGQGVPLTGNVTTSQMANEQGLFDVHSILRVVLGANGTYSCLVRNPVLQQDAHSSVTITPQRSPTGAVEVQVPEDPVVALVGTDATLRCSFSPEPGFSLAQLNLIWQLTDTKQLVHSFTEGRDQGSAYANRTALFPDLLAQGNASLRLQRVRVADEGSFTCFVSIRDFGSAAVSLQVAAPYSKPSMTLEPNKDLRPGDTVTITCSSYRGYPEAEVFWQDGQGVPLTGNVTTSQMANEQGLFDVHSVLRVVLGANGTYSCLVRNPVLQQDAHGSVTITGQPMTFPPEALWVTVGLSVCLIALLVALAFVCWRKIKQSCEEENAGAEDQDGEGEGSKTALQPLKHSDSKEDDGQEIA
row,Binder,binding in a display sort
1,B1,not found
2,B2,not found
3,B3,not found
4,B4,not found
5,B5,not found
6,B6,not found
7,B7,not found
8,B8,not found
9,B9,not found
10,B10,not found
11,B11,not found
12,B12,not found
13,B13,not found
14,B14,not found
15,B15,not found
16,B16,not found
17,B17,not found
18,B18,not found
19,B19,not found

row,Binder,binding in a display sort
1,B20,not found
2,B21,not found
3,B22,not found
4,B23,not found
5,B24,not found
6,B25,not found
7,B26,not found
8,B27,not found
9,B28,not found
10,B29,not found
11,B30,not found
12,B31,not found
13,B32,not found
14,B33,not found
15,B34,not found
16,B35,not found
17,B36,not found
18,B37,not found
19,B38,not found

# Source: paper PMC13494018
